Screens deposited in PubChem by National Center for Advancing Translational Sciences (NCATS).
Rows were chosen to be rich in hits. Some 2.8% of all compounds tested hit in one or more screens of this group.
ATXN viability – viability counter-screen for ATXN expression inhibitors; 400,000 tested, 0.49% active; Potency, µM (titrated, usually from 56.7 µM), most hits filed as cytotoxic; S2 cells (HEK-293 line with an ATXN2-luciferase reporter) viability, CellTiter-Fluor protease fluorescence, 24 h; further: nearly all actives have a fitted effect of over 40% in size
TGFb SMAD3 inh – TGF-b pathway inhibition | Potency, µM (highest dose often 46.1 µM), for inactives: at the top dose activity, negative = inhibition, hits mostly inhibitors | AID 588855 | 410,000 tested, 1.2% active | HepG2 CAGA-GFP TGF-b/SMAD3 reporter, GFP fluorescence, 18 h; TGF-beta stimulated, 500 pg/mL final; further: on the % scale 0 is the no-effect control and ±100 the full control effect; nearly all actives have a fitted effect of over 65% in size
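Per well, imaged GFP fluorescence of HEPG2 CAGA-GFP cells gives the signal; cells get compound, then TGF-beta (500 pg/mL final), 18 h at 37 degrees C; %Activity versus -TGF-beta and +DMSO controls.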
ATXN2 expr inh – inhibitors of ATXN2 expression | 360,000 tested, 0.72% active | Potency, µM (doses to about 57 µM), without a hit: at the highest dose activity change, negative = inhibition, most hits filed as inhibitors | HEK-293 ATXN2-luciferase reporter, luminescence, 24 h; further: on the % scale 0 is the no-effect control and ±100 the full control effect; nearly all actives have a fitted effect of over 55% in size
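ATXN2-luciferase reporter cells (luciferase flanked by upstream and downstream ATXN2 gene portions) were treated 24 h at 37 °C with compounds at up to 57 uM. SteadyGlo luminescence gave expression; GF-AFC fluorescence gave viability.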
HepG2 viability – kills HepG2 cells in TGF-b inhibitor counter-screen; Potency, µM (titrated, usually from 46.1 µM), for the others: at the highest dose activity change, negative = cytotoxicity, usual class: cytotoxic; 410,000 tested, 0.76% active; HepG2 CAGA-GFP viability, ATP luminescence, 18 h
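CellTiter-Glo luminescence gave cytotoxicity after 18 hours at 37 degrees C. The cells were HepG2 CAGA-GFP in 1% FBS DMEM, stimulated with 500 pg/mL TGF-beta after compound addition. %Activity was normalised to no-cell wells (complete cell-killing) and DMSO (no toxicity), and curves were fitted and classified.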
HttQ103 aggreg – mutant huntingtin aggregation inhibition; PC12 HttQ103-GFP aggregates, Acumen cytometry, 40 h; 220,000 tested, 1.1% active; Potency, µM (titrated, usually from 46.1 µM), for inactives: at the highest dose activity change, negative = inhibition, actives largely listed as inhibitors; further: on the % scale 0 is the no-effect control and ±100 the full control effect; nearly all actives have a fitted effect of over 60% in size
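Huntingtin Q103 exon 1–GFP aggregates in induced PC12 cells (100 nM tebufenozide) were quantified by cytometry from lysates, with compounds dosed in titration.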
HTT cytoprotect – cytoprotection in Huntington HTT-Q103 PC12 cell model. PC12 HTT-Q103 induced, cytoprotection, ATP luminescence, 40 h. Potency, µM (highest dose often 56.4 µM), for inactives: cytoprotection (ATP increase), actives largely listed as activators. 230,000 tested, 0.14% active; further: % of control where 0% means no effect; nearly all actives have a fitted effect of over 45% in size
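ATP quantification (ATPlite) reports survival of PC12 cells in which tebufenozide, 100 nM final, switches on Htt exon 1 with 103 glutamines linked to GFP; compounds are titrated.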
* = called active by the depositor; i = inactive; ? = inconclusive; / = no result given; [ ] = dose if it differs, or a comment. The call rests on the fitted dose curve; in most records, active means well fitted curve in the direction sought with a large enough effect; inconclusive means small, poorly fitted or top-dose-only effect, or another doubt; inactive means no such curve, though single readings can be large; an effect the other way counts as inactive or inconclusive. Potency means the concentration at half of the fitted maximal effect.

SMILES | ATXN viability | TGFb SMAD3 inh | ATXN2 expr inh | HepG2 viability | HttQ103 aggreg | HTT cytoprotect
CN=c1scc(-c2ccccc2F)n1/N=C/c1ccc[nH]1 | ? | -13.1% | 3.16µM* | -23.8% | -11.3% | -177.5%
CCCN(CCC)c1ccc(/C=C/c2ccnc3ccccc23)cc1 | / | 217.3% | / | 10µM* | / | /
Nc1ncnc2c1ncn2C1O[C@H](CO)[C@@H](O)[C@@H]1O (stereo partly specified) | i | 3.0% | -8.1% | 25.8% | / | /
CC(C)CC1C(=O)N(Cc2cn(CC3CCCCC3)nn2)CCS(=O)(=O)N1Cc1ccc(-c2ccc(Cl)c(Cl)c2)cc1 (stereo unspecified) | ? | -28.1% | -4.7% | -19.1% | / | /
Cc1cc(OCCCN2CCC(C(O)(c3ccccc3)c3ccccc3)CC2)ccc1Br | 22.4µM* | / | 31.6µM* | / | / | /
OC(CNCCC1C=Nc2ccccc21)Cn1c2ccc(Cl)cc2c2cc(Cl)ccc21 (stereo unspecified) | / | ? | 31.6µM* | -95.5% | -14.6% | -4.2%[10 µM]
CC(NC(=O)CCCCCCN1C(=O)c2ccccc2C1=O)c1ccc2c(c1)CCCC2 (stereo unspecified) | ? | ? | -10.1% | 6.2% | 10µM* | -14.7%[10 µM]
O=C(Nc1ccc(Cl)cc1Cl)[C@@H]1CC=C[C@@H]2CCN(C3CCCCC3)C(=O)[C@@H]21 | / | -6.4% | / | -7.9% | / | /
Cc1ccc(CCNC(=O)C2CCCN(c3nnc(C)c4c(C)n(-c5ccccc5)nc34)C2)cc1 (stereo unspecified) | ? | 5.9% | -13.4% | -12.7% | / | /
C[C@H](c1ccccc1)N1C[C@@H](COCc2ccccc2)Oc2cc(N3CC[C@H](O)C3)ccc2S1(=O)=O | ? | / | -15.7% | / | / | /
COc1ccc2nc(NC(=O)c3ccoc3C)sc2c1 | ? | ? | ? | 7.94µM* | 7.6% | -15.6%[10 µM]
Cc1ccc(CSC2=NS(=O)(=O)c3ccccc32)cc1 | / | ? | / | -28.8% | / | /
Cc1cccc(CNC(=O)c2cnn(-c3ncc4c(n3)-c3ccccc3CC4)c2C2CC2)n1 | i | / | / | / | / | /
Cc1[nH]n(-c2ccc([N+](=O)[O-])cc2)c(=O)c1/C=N/N1CCOCC1 | i | 2.3% | -8.0% | 1.41µM* | / | /
O=[N+]([O-])c1ccc(S(=O)Cc2ccccc2)c([N+](=O)[O-])c1 (stereo unspecified) | 21.2µM* | 7.94µM* | ? | -114.7% | / | /
NC(C(=O)O)c1nn[nH]n1 (stereo unspecified) | / | 0.3% | / | -15.6% | / | /
CC1CCCN(S(=O)(=O)c2ccc(NC(=O)CNC3CCCC3)cc2)C1 (stereo unspecified) | i | -11.0% | ? | -25.7% | / | /
COc1ccc(Nc2c(-c3cccc(O)c3)nc3cnccn23)cc1 | i | 6.31µM* | 5.5% | -10.1% | / | /
CC[n+]1c(/C=C2\C=C(C)CC(C)(C)C2)sc2ccccc21 | ? | 10µM* | ? | -30.1% | ? | -18.0%
O=C(NCCN1CCOCC1)c1cnn(-c2nccc(-c3ccccc3F)n2)c1C1CC1 | i | / | / | / | / | /
CCOc1ccccc1/C=N/NC(=O)c1c(C)nc2ccc(Br)cn12 | i | 0.0% | -19.6% | -15.2% | / | /
COc1ccc(CN2CC[C@H]3C=CC[C@@H](C(=O)NCc4cccnc4)[C@H]3C2=O)cc1OC | / | -0.3% | / | 16.5% | / | /
O=C(O)c1cc(N/N=C/c2ccc3c(c2)OCO3)ccc1Cl | i | 14.4% | 36.4% | 0.0% | 25.2% | -60.6%
COc1cccc(C=NNC(=O)c2ccncc2)c1O | i | 14.0% | 10µM* | -11.5% | / | /
COc1cc(=O)n2c(c1C(=O)NCc1ccco1)CCN(Cc1ccc(F)cc1Cl)CC2 | i | / | / | / | / | /
Cc1noc2ncnc(N3CCCC(C(=O)Nc4cccc(C(F)(F)F)c4)C3)c12 (stereo unspecified) | / | ? | 20µM* | -13.2% | / | /
CCCCC/C=C/C1=CC(=O)C[C@H](c2ccc(OC)c(OC)c2)C1 | ? | ? | 22.4µM* | -18.1% | / | /
